Screen size: about 5,500 compounds; about 2,000 (36%) were called active. Another 18% or so got no clear call; they are omitted. Cut-off read from the data, not from the text of the source: active = normalized growth mostly below about 0.91 (no sharp cut-off); inconclusive = no clear call, values can overlap the other calls; inactive = mostly above about 0.92. The list shows a part of the results.
Assay: chemical genetic growth profiling, strain panel (AID 1159580);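 note: tested at 20 µM; growth read once vehicle control cultures reached saturation at 30 °C; 1 = growth at the plate median or of vehicle wells; lower values mean less growth of the strain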
Details: S. cerevisiae deletion strains, growth OD

Measured: normalized growth

O=C(O)c1cc(=O)c2ccccc2o1
inactive: locus YAL021C, strain ccr4, stronger effect = lower value 1.01 | locus YAL026C, strain drs2, stronger effect = lower value 0.984 | locus YAL030W, strain snc1, stronger effect = lower value 0.971 | locus YBL061C, strain skt5, stronger effect = lower value 0.974 | locus YBR009C, strain hhf1, stronger effect = lower value 0.989 | locus YBR023C, strain chs3, stronger effect = lower value 0.982 | locus YBR171W, strain sec66, stronger effect = lower value 0.965 | locus YBR231C, strain swc5, stronger effect = lower value 0.982 | locus YBR279W, strain paf1, stronger effect = lower value 0.981 | locus YCL011C, strain gbp2, stronger effect = lower value 0.988 | locus YCL016C, strain dcc1, stronger effect = lower value 0.995 | locus YCL061C, strain MRC1, stronger effect = lower value 0.979 | locus YCL069W, strain vba3, stronger effect = lower value 0.99 | locus YCR088W, strain abp1, stronger effect = lower value 0.973 | locus YDL005C, strain med2, stronger effect = lower value 0.967 | locus YDL040C, strain nat1, stronger effect = lower value 0.98 | locus YDR001C, strain nth1, stronger effect = lower value 0.972 | locus YDR069C, strain doa4, stronger effect = lower value 0.966 | locus YDR137W, strain rgp1, stronger effect = lower value 0.971 | locus YDR159W, strain sac3, stronger effect = lower value 1 | locus YDR195W, strain ref2 0.916 | locus YDR297W, strain sur2, stronger effect = lower value 0.983 | locus YDR334W, strain swr1, stronger effect = lower value 0.976 | locus YDR335W, strain msn5, stronger effect = lower value 0.986 | locus YDR392W, strain spt3, stronger effect = lower value 1.02 | locus YEL003W, strain gim4, stronger effect = lower value 0.983 | locus YEL037C, strain rad23, stronger effect = lower value 0.973 | locus YEL061C, strain CIN8 (second series), stronger effect = lower value 0.97 | locus YER015W, strain faa2, stronger effect = lower value 0.99 | locus YER016W, strain bim1, stronger effect = lower value 0.984 | locus YER111C, strain swi4, stronger effect = lower value 0.972 | locus YER155C, strain BEM2 (second series), stronger effect = lower value 0.936 | locus YFR010W, strain ubp6, stronger effect = lower value 0.976 | locus YGL167C, strain pmr1, stronger effect = lower value 0.973 | locus YGL173C, strain kem1, stronger effect = lower value 0.975 | locus YGL227W, strain vid30, stronger effect = lower value 0.968 | locus YGL240W, strain doc1, stronger effect = lower value 0.96 | locus YGL253W, strain hxk2, stronger effect = lower value 0.992 | locus YHR013C, strain ard1, stronger effect = lower value 0.978 | locus YHR027C, strain rpn1, stronger effect = lower value 0.977 | locus YHR030C, strain SLT2, stronger effect = lower value 1.03 | locus YHR079C, strain IRE1, stronger effect = lower value 1.02 | locus YHR142W, strain chs7, stronger effect = lower value 0.983 | locus YJL092W, strain hpr5, stronger effect = lower value 0.98 | locus YJL095W, strain BCK1 (second series), stronger effect = lower value 0.97 | locus YJL095W, strain BCK1, stronger effect = lower value 1.03 | locus YJL115W, strain asf1, stronger effect = lower value 0.979 | locus YJL129C, strain trk1, stronger effect = lower value 0.95 | locus YJL154C, strain vps35, stronger effect = lower value 0.952 | locus YJL164C, strain tpk1, stronger effect = lower value 0.98 | locus YJL166W, strain qcr8, stronger effect = lower value 0.97 | locus YJR066W, strain TOR1, stronger effect = lower value 0.956 | locus YKL160W, strain elf1, stronger effect = lower value 0.987 | locus YKR026C, strain gcn3, stronger effect = lower value 0.971 | locus YKR091W, strain srl3, stronger effect = lower value 0.972 | locus YLL001W, strain dnm1, stronger effect = lower value 0.957 | locus YLL026W, stronger effect = lower value 0.969 | locus YLL041C, strain sdh2, stronger effect = lower value 0.972 | locus YLR027C, strain aat2, stronger effect = lower value 0.979 | locus YLR113W, strain HOG1, stronger effect = lower value 1.05 | locus YLR221C, strain rsa3, stronger effect = lower value 1 | locus YLR258W, strain gsy2, stronger effect = lower value 0.985 | locus YLR262C, strain YPT6 (second series), stronger effect = lower value 0.986 | locus YLR320W, strain mms22, stronger effect = lower value 0.991 | locus YLR342W, strain FKS1, stronger effect = lower value 0.983 | locus YLR357W, strain rsc2, stronger effect = lower value 0.975 | locus YLR370C, strain arc18, stronger effect = lower value 0.974 | locus YLR384C, strain iki3, stronger effect = lower value 0.976 | locus YML120C, strain ndi1, stronger effect = lower value 0.958 | locus YMR058W, strain fet3, stronger effect = lower value 0.984 | locus YMR125W, strain sto1, stronger effect = lower value 0.95 | locus YMR129W, stronger effect = lower value 0.981 | locus YMR205C, strain PFK2, stronger effect = lower value 0.969 | locus YMR231W, strain pep5, stronger effect = lower value 0.949 | locus YNL071W, strain lat1, stronger effect = lower value 0.988 | locus YNL183C, strain NPR1, stronger effect = lower value 0.949 | locus YNL209W, strain ssb2, stronger effect = lower value 1.03 | locus YNL248C, strain rpa49, stronger effect = lower value 0.968 | locus YNL322C, strain KRE1 (second series), stronger effect = lower value 0.953 | locus YNR049C, strain mso1, stronger effect = lower value 0.982 | locus YOR001W, strain rrp6, stronger effect = lower value 0.983 | locus YOR070C, strain gyp1, stronger effect = lower value 0.985 | locus YOR080W, strain dia2, stronger effect = lower value 0.971 | locus YOR083W, strain WHI5, stronger effect = lower value 0.982 | locus YOR106W, strain vam3, stronger effect = lower value 0.972 | locus YOR231W, strain MKK1, stronger effect = lower value 1.07 | locus YOR265W, strain rbl2, stronger effect = lower value 0.976 | locus YOR270C, strain vph1, stronger effect = lower value 0.962 | locus YOR290C, strain snf2, stronger effect = lower value 1 | locus YPL051W, strain arl3, stronger effect = lower value 0.983 | locus YPL078C, strain atp4, stronger effect = lower value 0.975 | locus YPL106C, strain sse1, stronger effect = lower value 0.988 | locus YPL240C, strain hsp82, stronger effect = lower value 0.994 | locus YPL256C, strain CLN2, stronger effect = lower value 1.03
